In the library only some 5.1% were active in any assay of this set; here they are far more common.
MPTP inh = blocks calcium-induced mitochondrial swelling. isolated mouse mitochondria, Ca2+ swelling absorbance, 30 min. inhibition, % at 10 µM. 360,000 compounds, 1.4% hits. AID 602449;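 active = inhibition of 50% or more, scaled per plate between neutral and stimulator controls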;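 note: 0% = DMSO wells given calcium and 100% = 1 mM EGTA wells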
GRIN3A LBD mod = NR3A (human) ligand-binding domain modulation | Tm shift relative to glycine control, % at 25 µM | AID 1259313 | NR3A LBD differential scanning fluorimetry, Tm shift; 0% = protein alone, 100% = glycine-bound protein | 340,000 compounds, 2.5% hits;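 active = melting temperature shift of at least 10% of the positive control shift, at one fixed dose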
TMEM16A act = activates or potentiates the mouse TMEM16A chloride channel. Q8BHY3. AID 623877. B-score at 10 µM. 340,000 compounds, 0.3% hits. HEK293 TMEM16A/YFP-H148Q/I152L, iodide quench fluorescence; active compounds read low;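 active = fluorescence-ratio B-score plate-corrected deviation score at least 3 library SD below zero, with starting fluorescence score within 5 deviations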;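 note: channel opened by trigger with iodide after compound preincubation; score built on the fluorescence ratio of max minus min over baseline; more negative score means more quench and so TMEM16A activation or potentiation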
Target sequence (Q8BHY3 whole entry, looked up): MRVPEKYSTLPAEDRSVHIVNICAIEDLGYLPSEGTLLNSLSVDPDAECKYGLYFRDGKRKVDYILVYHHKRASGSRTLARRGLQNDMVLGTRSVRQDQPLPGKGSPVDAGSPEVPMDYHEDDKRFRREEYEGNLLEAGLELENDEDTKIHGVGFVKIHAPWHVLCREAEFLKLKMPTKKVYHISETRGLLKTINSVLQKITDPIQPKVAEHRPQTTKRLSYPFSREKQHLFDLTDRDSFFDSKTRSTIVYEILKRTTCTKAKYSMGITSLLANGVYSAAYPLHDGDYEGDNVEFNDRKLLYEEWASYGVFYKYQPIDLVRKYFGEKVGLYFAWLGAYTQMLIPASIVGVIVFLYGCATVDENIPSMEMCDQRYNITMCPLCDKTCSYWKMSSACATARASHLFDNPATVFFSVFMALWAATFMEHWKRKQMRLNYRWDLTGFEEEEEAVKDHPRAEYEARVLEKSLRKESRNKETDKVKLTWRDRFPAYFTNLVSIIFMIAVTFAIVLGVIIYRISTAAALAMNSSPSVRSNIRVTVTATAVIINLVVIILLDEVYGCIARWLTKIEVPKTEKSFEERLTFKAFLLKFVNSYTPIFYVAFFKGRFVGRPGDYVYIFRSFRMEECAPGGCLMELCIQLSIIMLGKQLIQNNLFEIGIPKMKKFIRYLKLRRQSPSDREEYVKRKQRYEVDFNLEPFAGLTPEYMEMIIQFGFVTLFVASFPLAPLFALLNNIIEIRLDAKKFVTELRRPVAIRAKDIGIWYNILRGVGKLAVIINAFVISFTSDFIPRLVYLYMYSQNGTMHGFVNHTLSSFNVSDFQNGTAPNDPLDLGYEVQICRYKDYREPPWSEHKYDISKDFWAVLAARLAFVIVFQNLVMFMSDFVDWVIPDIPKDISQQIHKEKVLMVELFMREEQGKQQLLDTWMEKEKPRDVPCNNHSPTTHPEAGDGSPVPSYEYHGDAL
CRFR2-BP ag = CRF-BP/CRF-R2 complex agonism | activation, % at 13.2 µM | HEK293 CRF-R2/CRF-BP, calcium dye fluorescence (FLIPR); percent of saturating CRF peptide response | 350,000 compounds, 0.46% hits;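 active = activation of at least 50%, plus an integration ratio under a set limit after plate pattern correction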;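 note: plate controls were neutral control wells without compound for no effect and CRF at EC100 for full effect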
CRFBP-R2 block = antagonists of CRF-binding protein/CRF-R2 receptor complex | AID 588475 | 350,000 compounds, 0.59% hits | HEK293 CRF-R2/CRF-BP, CRF-induced calcium fluorescence | inhibition, % at 11.8 µM;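 active = inhibition of the ligand-induced calcium signal above about 50% at the single tested concentration, limit read from the data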
TMEM16A inh = blocks the mouse calcium-activated chloride channel TMEM16A; HEK293 TMEM16A/YFP iodide influx fluorescence, ionomycin; Q8BHY3; 310,000 compounds, 1.2% hits; normalized B-score (activity score, 25-100; higher = stronger inhibition) at 10 µM;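 active = ratio plate-corrected score three or more library SD toward inhibition, starting fluorescence score within five deviations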;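 note: score derived from kinetic fluorescence span divided by baseline fluorescence per well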
MPTP counter = Rhodamine 123 counter-screen of mitochondrial pore hits | shares compounds with MPTP inh | isolated mitochondria, membrane potential, Rhodamine 123 fluorescence | inhibition, % at 10 µM | 5,000 compounds, 78% hits | AID 624504; in the data active = inhibition above about 22%;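 note: 0% = DMSO vehicle and 100% = positive control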
MPTP swell DR = MPTP inhibition, dose response swelling confirmation. shares compounds with MPTP inh. 780 compounds, 58% hits. IC50, µM. isolated mitochondria swelling, absorbance; in the data active = IC50 below about 20 µM
MPTP counter DR = MPTP inhibitor counter-screen activity, dose response. shares compounds with MPTP inh. isolated mitochondria counterscreen, fluorescence read-out. IC50, µM. 780 compounds, 49% hits; in the data active = IC50 below about 80 µM
An asterisk follows results filed as active.

How did O=C(CN1CCN(c2ccccn2)CC1)Nc1cccc(Br)c1 do in these assays?
MPTP inh: 5.4; GRIN3A LBD mod: 0.1; TMEM16A act: inactive; CRFR2-BP ag: -0.9; CRFBP-R2 block: 16.1; TMEM16A inh: inactive

What do the screens show for `Cc1cc(C(F)(F)F)c(C#N)c(SCC(=O)Nc2nc3cc(Br)ccc3s2)n1`?
MPTP inh: 86.8*; GRIN3A LBD mod: 29.9*; TMEM16A act: inactive; CRFR2-BP ag: 34.6; CRFBP-R2 block: -73.0; TMEM16A inh: inactive; MPTP counter: 12.3; MPTP swell DR: 15.7*; MPTP counter DR: 3.25*

Results for O=C(NCCCSc1ccccc1)c1cc(Cl)ccc1O ?
MPTP inh: 81.7*; GRIN3A LBD mod: 11.8*; TMEM16A act: inactive; CRFR2-BP ag: 11.6; CRFBP-R2 block: 22.5; TMEM16A inh: 100*; MPTP counter: 83.4*

What do the screens show for `COc1ccc(S(=O)(=O)NCC2CCCN(Cc3ccc(O)cc3)C2)cc1` (stereo unspecified)?
MPTP inh: -2.1; GRIN3A LBD mod: 1.4; TMEM16A act: inactive; CRFR2-BP ag: -2.5; CRFBP-R2 block: -8.3; TMEM16A inh: inactive

What do the screens show for `CC(=O)N1CCN(c2ccc(Oc3ccc([N+](=O)[O-])c(C(F)(F)F)c3)cc2)CC1`?
MPTP inh: 80.2*; GRIN3A LBD mod: 7.8; TMEM16A act: inactive; CRFR2-BP ag: -0.3; CRFBP-R2 block: 7.3; TMEM16A inh: 100*; MPTP counter: 75.7*

What do the screens show for `N#CCCn1cc(C(=O)Nc2cccc(C(=O)O)c2)c(-c2ccc(Cl)cc2)n1`?
MPTP inh: -1.5; GRIN3A LBD mod: -2.4; TMEM16A act: inactive; CRFR2-BP ag: -1.0; CRFBP-R2 block: 1.9; TMEM16A inh: inactive

Results for CS(=O)(=O)c1ccc2nc(NC(=O)Nc3cccc(Cl)c3)sc2c1 ?
MPTP inh: 88.6*; GRIN3A LBD mod: 22.0*; TMEM16A act: inactive; CRFR2-BP ag: 18.5; CRFBP-R2 block: -19.4; TMEM16A inh: inactive; MPTP counter: 59.5*

Results for O=C(Nc1nc(-c2ccc(S(=O)(=O)N3CCCCCC3)cc2)cs1)c1ccccc1 ?
MPTP inh: 5.2; GRIN3A LBD mod: -6.7; TMEM16A act: inactive; CRFR2-BP ag: 2.8; CRFBP-R2 block: 3.8; TMEM16A inh: inactive

What do the screens show for `CC(=O)Nc1ccc(NC(=O)N(c2ccccc2)c2ccccc2)cc1`?
MPTP inh: -0.6; GRIN3A LBD mod: 1.1; TMEM16A act: inactive; CRFR2-BP ag: -0.5; CRFBP-R2 block: 16.5; TMEM16A inh: inactive

Results for O=C(CN1C(=O)CCSc2ccc(S(=O)(=O)N3CCOCC3)cc21)Nc1cccc(F)c1 ?
MPTP inh: -0.5; GRIN3A LBD mod: 1.5; TMEM16A act: inactive; CRFR2-BP ag: -0.7; CRFBP-R2 block: -3.2; TMEM16A inh: inactive

What do the screens show for `CCOC(=O)c1cccc(NC(=O)CSc2nc3cccnc3n2C)c1`?
MPTP inh: 73.2*; GRIN3A LBD mod: -0.7; TMEM16A act: inactive; CRFR2-BP ag: -4.7; CRFBP-R2 block: 5.1; TMEM16A inh: inactive; MPTP counter: 28.8*

What do the screens show for `CC(=O)NC(NC(=S)Nc1ccc(N=Nc2ccccc2C)cc1C)C(Cl)(Cl)Cl` (stereo unspecified)?
MPTP inh: 88.1*; GRIN3A LBD mod: 3.5; TMEM16A act: inactive; CRFR2-BP ag: -1.9; CRFBP-R2 block: 9.8; TMEM16A inh: inactive; MPTP counter: 63.2*

Results for Cc1nc(Nc2ccc(F)cc2)[nH]c(=O)c1CCC(C)C ?
MPTP inh: 94.6*; GRIN3A LBD mod: -4.7; TMEM16A act: inactive; CRFR2-BP ag: 6.6; CRFBP-R2 block: -13.4; TMEM16A inh: inactive; MPTP counter: 76.7*

Results for Cc1ccc(SCc2nnc(NC(=O)c3ccccc3)s2)cc1 ?
MPTP inh: -0.6; GRIN3A LBD mod: -0.6; TMEM16A act: inactive; CRFR2-BP ag: 0.3; CRFBP-R2 block: 0.8; TMEM16A inh: inactive

How did C/C=C/C(=O)Nc1cccc(C(F)(F)F)c1 do in these assays?
MPTP inh: -0.5; GRIN3A LBD mod: -0.6; TMEM16A act: inactive; CRFR2-BP ag: 1.6; CRFBP-R2 block: 10.3; TMEM16A inh: inactive

Results for OC(c1ccc(-c2ccccc2)cc1)c1ncc(-c2cccc(F)c2)[nH]1 (stereo unspecified) ?
MPTP inh: 0.1

How did COc1ccc(OC)c(-c2csc(NC(=O)Cc3cc(OC)c(OC)c(OC)c3)n2)c1 do in these assays?
MPTP inh: 3.8; GRIN3A LBD mod: -3.3; TMEM16A act: inactive; CRFR2-BP ag: -1.8; CRFBP-R2 block: 14.9; TMEM16A inh: inactive

How did CC(C)(C)N1OC2CC1c1nc3ccccc3n1C2 (stereo unspecified) do in these assays?
MPTP inh: -0.6; GRIN3A LBD mod: 0.3; TMEM16A act: inactive; CRFR2-BP ag: 0.2; CRFBP-R2 block: -1.1; TMEM16A inh: inactive

How did CCOC(=O)c1c(NC(=O)CSc2nc3cccnc3n2C)sc(C(C)=O)c1C do in these assays?
MPTP inh: 91.5*; GRIN3A LBD mod: -0.6; TMEM16A act: inactive; CRFR2-BP ag: 2.1; CRFBP-R2 block: 5.1; TMEM16A inh: inactive; MPTP counter: 3.5; MPTP swell DR: 3.69*; MPTP counter DR: 3.54*

How did O=C(Nc1cccc(Cl)c1)Nc1nnc(CSCCOc2ccc(Cl)cc2)s1 do in these assays?
MPTP inh: 91.7*; GRIN3A LBD mod: 6.8; TMEM16A act: inactive; CRFR2-BP ag: 20.1; CRFBP-R2 block: -43.7; TMEM16A inh: inactive; MPTP counter: 91.8*

How did O=C1N/C(=N/NC(=O)c2cccc3ccccc23)S/C1=C\c1ccccc1OCc1ccccc1 do in these assays?
MPTP inh: 37.5; GRIN3A LBD mod: 8.3; TMEM16A act: inactive; CRFR2-BP ag: -0.8; CRFBP-R2 block: 34.4

Results for CCN1/C(=C/c2ccc3ccccc3[n+]2CCCS(=O)(=O)[O-])C=Cc2cc(C)ccc21 ?
MPTP inh: 17.5; GRIN3A LBD mod: -3.0; TMEM16A act: inactive; CRFR2-BP ag: 2.0; CRFBP-R2 block: -8.3; TMEM16A inh: inactive

What do the screens show for `O=C(Nc1ccc([N+](=O)[O-])cc1)Nc1ccc(Cl)cc1F`?
MPTP inh: 99.8*; GRIN3A LBD mod: 22.4*; TMEM16A act: inactive; CRFR2-BP ag: 32.2; CRFBP-R2 block: 8.1; TMEM16A inh: inactive; MPTP counter: 100.8*

How did Cc1ccccc1-c1nc(-c2ccc(Br)o2)no1 do in these assays?
MPTP inh: -1.7; GRIN3A LBD mod: 2.2; TMEM16A act: inactive; CRFR2-BP ag: -0.9; CRFBP-R2 block: 0.7; TMEM16A inh: inactive

What do the screens show for `OCC1CCN(Cc2cn(Cc3ccccc3)nc2-c2cc3ccccc3o2)CC1`?
MPTP inh: 52.1*; GRIN3A LBD mod: -0.9; TMEM16A act: inactive; CRFR2-BP ag: 5.8; CRFBP-R2 block: -12.2; TMEM16A inh: inactive; MPTP counter: -19.6; MPTP swell DR: 18*; MPTP counter DR: >80

What do the screens show for `O=S(=O)(N[C@H]1C[C@@H](NS(=O)(=O)OCC(Cl)(Cl)Cl)C2CCCCC21)OCC(Cl)(Cl)Cl` (stereo partly specified)?
MPTP inh: 64.4*; GRIN3A LBD mod: 18.4*; TMEM16A act: inactive; CRFR2-BP ag: 1.0; CRFBP-R2 block: -7.4; TMEM16A inh: inactive; MPTP counter: 91.2*

What do the screens show for `O=C(CCCN1C(=O)/C(=C\c2cccs2)SC1=S)Nc1ccc(O)cc1`?
MPTP inh: 2.5; GRIN3A LBD mod: 2.0; TMEM16A act: inactive; CRFR2-BP ag: 0.3; CRFBP-R2 block: -1.6; TMEM16A inh: inactive

Assay outcomes: PubChem, several laboratories
